Where “and” joins values, the source holds several entries; their conditions need not be identical. Equal entries are not always repeated. Structures can show the parent of a compound that is named as a salt. ± gives the standard deviation of the averaged measurements. Over roughly 3,100 compounds, “mean cytoplasmic OPP incorporation (global translation) relative to DMSO” has its median near 100; the lowest 2% begin near 56. For the sample, the lowest values were picked, then their nearest neighbours and some compounds at random.
system: U2OS; test: mean cytoplasmic OPP incorporation (global translation) relative to DMSO (% of DMSO); higher = more protein synthesis; settings: 10 µM; 24 h
Protocol: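 Primary image-based screen in U2OS cells: compounds at 10 uM for 24 h, then a 1 h o-propargyl-puromycin (OPP) pulse, click labelling, and high-throughput microscopy. Mean cytoplasmic OPP intensity and nuclei count were normalised to DMSO wells within each plate (DMSO = 100) and averaged over triplicate plates.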

Compound	mean cytoplasmic OPP incorporation
Cc1ncc(-c2ccnc(Nc3ccc(S(C)(=O)=O)cc3)n2)n1C(C)C	55.9
COCC[n+]1c2c(n(Cc3cnccn3)c1C)C(=O)c1ccccc1C2=O	35
CSCCC(C=O)NC(=O)C(CC(C)C)NC(=O)[C@H](CC(C)C)NC(C)=O (some centres not stated) [Calpain Inhibitor II (ALLM)]	109
Cc1ccccc1-n1c(Cn2nc(-c3cccc(O)c3)c3c(N)ncnc32)nc2cccc(C)c2c1=O	102
CCC(=O)NC1CCc2cccc(OC)c2C1 (configuration not stated)	101
COc1cccc(-c2cc(NCc3ccc4c(c3)OCO4)nc(N)n2)c1	92.3
Nc1ccccc1NC(=O)c1ccc(CNc2nccc(-c3cccnc3)n2)cc1 [Mocetinostat (MGCD0103)]	35.5
C=CC(=O)N1CCC[C@@H](n2nc(-c3ccc(Oc4ccccc4)cc3)c3c(N)ncnc32)C1	105 ± 2.3
CCOC(=O)C=Cc1ccc(O)c(OC)c1 [Ferulic acid ethylester]	103
Cn1cc(C2=C(c3cn(CCCSC(=N)N)c4ccccc34)C(=O)NC2=O)c2ccccc21 [Ro 31-8220 mesylate]	62.4
CC(C)[C@@H](O)CC[C@@H](C)[C@H]1CC[C@H]2[C@@H]3CC=C4C[C@@H](O)CC[C@]4(C)[C@H]3CC[C@]12C [24(S)-Hydroxycholesterol]	104
CNCCN1CCC(OCc2ccccc2)CC1	111
CC(C)(C)n1nc(-c2cccc3ccccc23)c2c(N)ncnc21 [1-Naphthyl PP1]	93
Cc1ccc(NC(=O)c2ccc(CN3CCN(C)CC3)cc2)cc1Nc1nccc(-c2cccnc2)n1 [Imatinib]	120
C[C@H](Cn1cnc2c(N)ncnc21)OCP(=O)(O)O [Tenofovir (Viread)]	99.5
CS(=O)(=O)N1CCN(Cc2cc3nc(-c4cccc5[nH]ncc45)nc(N4CCOCC4)c3s2)CC1 [Pictilisib (GDC-0941)]	73.8
Cc1c(CN2CCN(C(=O)[C@H](C)O)CC2)sc2c(N3CCOCC3)nc(-c3cnc(N)nc3)nc12 [Apitolisib (GDC-0980, RG7422)]	50.7
Nc1c(O)cc(O)cc1C=Cc1ccc(O)cc1 [Aminoresveratrol sulfate]	100
CCO/C(O)=C1\C(C)=NC(c2ccccc2)=C(C(=O)OCc2ccc([N+](=O)[O-])cc2)C1C#Cc1ccccc1 (configuration not stated)	108

Compound	mean cytoplasmic OPP incorporation
Cc1ccc(NC(=O)c2ccc(CN3CCN(C)CC3)cc2)cc1Nc1nccc(-c2cccnc2)n1 [Imatinib mesylate]	121 ± 11
Nc1ncnc2c1c(-c1cnc3[nH]ccc3c1)nn2C1CCCC1	44.2
N#CC[C@H](C1CCCC1)n1cc(-c2ncnc3[nH]ccc23)cn1	83.53 ± 0.64
O=C(CCCCCCC(=O)Nc1cccnc1)NO [Pyroxamide]	65.9
O=C(Cc1ccccc1)Nc1nc2ccc(Cl)cc2c2nc(-c3ccco3)nn12	104
C[C@]12CC[C@@H](O)C[C@@H]1CC[C@@H]1[C@@H]2CC[C@]2(C)C=CC[C@@H]12 [3a, 5a-Androstenol]	97.3
CC(=Nc1ccccc1N)c1c(C)cc(=O)n(O)c1O	95.7
Cc1ccc2nc(NCCN)c3ncc(C)n3c2c1	56.1
O=C(O)c1ccccc1Nc1cccc2c1C(=O)c1cccc(Nc3ccccc3C(=O)O)c1C2=O	113
CCCOC(=O)c1cc(O)c(O)c(O)c1 [N-Propyl gallate]	123
COC1CCC(C(=O)c2ccc3nc4c(cc3c2)CCCO4)CC1 (configuration not stated)	98.8
Cn1cc(C2=C(c3cn(CCCSC(=N)N)c4ccccc34)C(=O)NC2=O)c2ccccc21 [Ro 31-8220 Mesylate]	30.3
CC1=C(/C=C/C(C)=C\C=C\C(C)=C\C(=O)O)C(C)(C)CCC1 [9-cis Retinoic acid]	96.4
Brc1ccc(C2CN3CCSC3=N2)cc1 [L-p-Bromotetramisole oxalate]	94.5
Cc1ccnc(NS(=O)(=O)c2ccc(NC(=O)Nc3ccc(S(=O)(=O)Nc4nccc(C)n4)cc3)cc2)n1	96.2
COc1ccc(-c2nc(N3CCOCC3)c3sc(CN(C)c4ncc(C(=O)NO)cn4)cc3n2)cn1	86.6
Cc1ccc(NC(=O)c2ccc(CN3CCN(C)CC3)cc2)cc1Nc1nccc(-c2cccnc2)n1 [Imatinib Mesylate]	130
CC1=C(/C=C/C(C)=C/C=C/C(C)=C\CO)C(C)(C)CCC1 [13-cis-Retinol]	90.9
O=C(O)Cc1nn(Cc2ccc(Br)cc2F)c(=O)c2ccccc12 [Statil]	98.2

Compound	mean cytoplasmic OPP incorporation
Cc1ccc(NC(=O)c2ccc(CN3CCN(C)CC3)cc2)cc1Nc1nccc(-c2cccnc2)n1 [Imatinib (STI571)]	124
CC(C)CC(NC(=O)OCC1c2ccccc2-c2ccccc21)C(=O)O (configuration not stated)	109
O=S1(=O)c2cccc3cccc(c23)N1CCCN1CCN(c2ccc(F)cc2)CC1 [Fananserin]	103
CC(=O)Nc1ccc(C(=O)Nc2ccccc2N)cc1	57.3 ± 33
CC(C)NCC(O)COc1ccccc1-n1cccc1 (configuration not stated) [Isamoltane hemifumarate]	94.6
CN(C)CCCn1cc(C2=C(c3c[nH]c4ccccc34)C(=O)NC2=O)c2ccccc21	90.7 and 79.3
O=c1nc2ccccc2c2n1CC(CN1CCN(c3ccccc3)CC1)N2 (configuration not stated)	101
CC(C)n1nc(-c2cc3cc(O)ccc3[nH]2)c2c(N)ncnc21 [Torkinib (PP242)]	52.5
COc1cccc(/C=N/N=C/c2cccc(OC)c2)c1	99.7
Cc1cc(NC(=O)c2cccc(NC(=O)/C=C/CN(C)C)c2)ccc1Nc1nccc(-c2cccnc2)n1	96.1
Nc1ccccc1NC(=O)CCCCCCC(=O)Nc1ccccc1	92.9
O=C(CCCCCCC(=O)Nc1ccccc1)NO [Vorinostat]	41.9
Nc1ccccc1NC(=O)c1ccc(CNC(=O)OCc2cccnc2)cc1 [Entinostat (MS-275, SNDX-275)]	23.5
CC(C)n1nc(-c2ccc3oc(N)nc3c2)c2c(N)ncnc21	53.5 ± 16
COc1ccc(C(=O)NCc2cccnc2)cc1C(=O)NCc1cccnc1 [Picotamide monohydrate]	98.8
Cc1nc(N)sc1-c1ccnc(Nc2ccc(N3CCOCC3)cc2)n1	93.4
CC(=O)C1=C(O)C=C2Oc3c(C(C)=O)c(O)c(C)c(O)c3[C@]2(C)C1=O [Usnic acid]	101
Nc1ccc(CC(CC(=O)O)C(=O)O)cc1 [4-Amino-D, L-benzylsuccinic acid]	104
Cn1cc(C2=C(c3ccc(Cl)cc3Cl)C(=O)NC2=O)c2ccccc21	104 and 106

From the supplement of paper PMC8183993
